Assay outcomes: PubChem, National Center for Advancing Translational Sciences (NCATS)
Most compounds without a hit are left out; they make up all but 4.7% or so of the library.
D1 ag: agonists of human D1 dopamine receptor; P21728; HEK293 T-REx D1 cells, calcium flux, agonist mode; activation, % at 2 µM; 360,000 compounds, 1% hits
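Agonism was scored from calcium flux recorded over 180 s (1 read/s) after pintool compound addition, following a 10-cycle baseline. Cells were inducible force-coupled HEK293 TREx D1, plated overnight at 30 C and loaded with no-wash calcium dye.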
D1 PAM: potentiators of human D1 dopamine receptor | HEK293 TREx D1 cells, calcium flux, dopamine EC20 potentiation | potentiation, % at 10 µM | 360,000 compounds, 0.036% hits | AID 504651; in the data active means potentiation above about 30%
D1 antagonist: antagonists of human D1 dopamine receptor | activity change, negative = inhibition, % at 10 µM | HEK293 TREx D1 cells, calcium flux, dopamine EC80; stronger effect = lower value | AID 504652 | 360,000 compounds, 3.2% hits | P21728; in the data active means activity change below about -30%
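HEK293 T-REx cells expressing inducible, force-coupled D1 receptor; no-wash Ca dye, 30–90 min RT. Cmpd → 180 s read at 1 Hz → EC80 DA → 180 s read.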
TRHR ag: agonists of human TRH receptor; activation, % at 2 µM; AID 493084; P34981; TRHR cells, calcium flux fluo-8, FDSS agonist mode; 360,000 compounds, 0.18% hits
Target sequence (P34981 whole entry, looked up): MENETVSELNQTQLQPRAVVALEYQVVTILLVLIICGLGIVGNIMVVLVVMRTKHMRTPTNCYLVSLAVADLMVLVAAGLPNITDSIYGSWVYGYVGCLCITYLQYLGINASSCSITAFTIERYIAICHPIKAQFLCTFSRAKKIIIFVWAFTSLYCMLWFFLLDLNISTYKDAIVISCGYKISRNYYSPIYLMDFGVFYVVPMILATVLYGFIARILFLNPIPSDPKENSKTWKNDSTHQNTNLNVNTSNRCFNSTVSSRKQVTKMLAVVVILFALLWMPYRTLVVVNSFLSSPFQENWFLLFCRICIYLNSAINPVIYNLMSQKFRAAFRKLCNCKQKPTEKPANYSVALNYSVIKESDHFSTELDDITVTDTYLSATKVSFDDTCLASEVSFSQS
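Steps: seed TRHR cells overnight; add fluo-8 no-wash Ca dye, RT 30 min–1.5 h; record 10 s baseline; pin-transfer compounds; monitor fluorescence 1 cycle/s for the agonist window. Calcium increases flag candidate agonists.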
TRHR enhancer: allosterically enhances the human TRH receptor; P34981; enhancement, % at 2 µM; AID 493056; TRHR cells, fluo-8 calcium fluorescence, EC20 TRH enhancement; 360,000 compounds, 0.66% hits; in the data active means enhancement above about 30%
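TRHR-expressing cells loaded with fluo-8 calcium dye were read kinetically (ex 480/em 530) during compound addition, then stimulated with an EC20 of TRH (10 nM final). Enhancement of the Gq-mediated intracellular calcium response was scored.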
Large screens that a line does not name were inactive; ! = not confirmed by another sample. Unless noted, no stated cut-off is given here; in the data, active means activation above about 30%; inactive means the rest.

CCCN1C2CCCC1CC(NC(=O)c1ccccc1OCC)C2 (stereo unspecified)	D1 antagonist -81
COc1ccc(S(=O)(=O)N2CCCC(C(=O)NCc3ccccc3)C2)cc1 (stereo unspecified)	D1 antagonist -31
COc1cccc(=O)c2c(C)n(CC(=O)c3ccccc3)c(C)c12	D1 antagonist -33
COc1cc(C(=O)Nc2ccc(NC(=O)c3ccc(Br)cc3)cc2)cc(OC)c1OC	none
Cc1ccc(NC(=O)Nc2ccc(F)c(Cl)c2)cc1	none (no result: D1 antagonist)
O=C(NNC(=O)c1ccc2c(=O)n3c(nc2c1)CCC3)c1cccc(Cl)c1	D1 antagonist -32.1
NC(=O)c1nn2c(C(F)(F)F)cc(-c3ccc(Br)cc3)nc2c1Cl	none
C/C=C(\C)C(=O)Nc1cccc(C2=NOC3(C2)C[C@H](C(N)=O)N(C(=O)c2cc([N+](=O)[O-])cc([N+](=O)[O-])c2)C3)c1 (stereo partly specified)	D1 antagonist -64.4
Cn1c2c(c(=O)n(C)c1=O)C(C(F)(F)F)(C(F)(F)F)N=C(CCC1CCCCC1)N2	D1 antagonist -52.3
Cc1ccsc1/C=C/C1=Cc2c(sc(NC(=O)CSc3n[nH]c(N)n3)c2C#N)C(C)(C)C1	D1 ag 33.5, D1 PAM 97.9
CCOC(=O)c1cc(-c2ccc(C)cc2)n(CCC(=O)Nc2ccc(C(C)C)cc2)c1C	none
O=C(CCN1CCCCCC1)c1ccccc1	none
Cc1cc(=O)n2c(C(=O)Nc3ccc(F)c(Cl)c3)c(C(=O)Nc3cccc(C)c3C)sc2n1	none
COC(=O)C(C(=O)OC)C(C(=O)OC)C(C(=O)OC)C(=O)OC	none
CN1CCc2cccc3c2[C@H]1Cc1ccc(O)c(O)c1-3	D1 ag 43!, D1 antagonist -90
CCOc1ccc2[nH]c(=O)c(CN(Cc3ccco3)Cc3nnnn3Cc3ccccc3)cc2c1	D1 antagonist -44
O=[S+]([O-])(c1ccc(-c2ccccc2)cc1)N1CCN([S+](=O)([O-])c2ccc3c(c2)OCCO3)CC1	none
Cc1cccc(CSc2cn(CC(=O)N3CCCCCC3)c3ccccc23)c1	none
c1ccc(CN(Cc2ccccc2)Cc2nnc(-c3cc4ccccc4[nH]3)o2)cc1	none
O=[N+]([O-])c1ccc(NC(=S)NCCc2ccccc2)cc1	D1 antagonist -37
Cc1cc(-c2ccc(Cl)cc2Cl)c(C#N)c(=O)[nH]1	D1 ag 31.0
COc1cccc(NC(CNS(=O)(=O)c2ccc(C)cc2)c2ccccc2)c1 (stereo unspecified)	none
CN(CC(=O)Nc1cccc(C#N)c1)Cc1ccc(Cl)cc1	D1 antagonist -41.8
CCc1ccc(NC(=O)CSc2nc3c(sc4ccccc43)c(=O)n2CCCOC)cc1	none
O=C(NC1CC(=O)N(c2cccc(F)c2)C1)C(=O)c1c[nH]c2ccccc12 (stereo unspecified)	none
CSc1ccc(Cl)c(C(=O)N(C)CC(=O)Nc2ccc(N3CCOCC3)cc2)c1	none
COC(=O)c1sccc1NC(=O)c1c(Cl)cnn1C	none
COc1ccc(S(=O)(=O)NCCc2cn3ccsc3n2)cc1OC	none
COC(=O)C(C(=O)OC)C(C(C)C)C(C(=O)OC)C(=O)OC	TRHR enhancer 39.8
COc1ccccc1CNC(=O)CCn1c(=O)c2cccn2c2cccnc21	none
O=C1NC(c2ccc(Br)cc2)Nc2ccccc21 (stereo unspecified)	D1 antagonist -32.2
O=C(O)CNC(=O)CC1S/C(=N/N=C2/NC(=O)CS2)NC1=O (stereo unspecified)	D1 antagonist -30
CCOc1ccc(CCNC(=O)CN2C(=O)NC3(CCCC3)C2=O)cc1OCC	D1 antagonist -39
CNC(=O)c1c(NC(=O)c2ccc(S(=O)(=O)N(C)c3ccccc3)cc2)sc2c1CCN(C(C)C)C2	D1 ag 90, TRHR ag 62
O=C(NCCC1=CCCCC1)c1ccc(Cl)cc1	D1 antagonist -41.2
Cc1nn(CCC(=O)NCc2ccc(N(C)C)cc2)c(=O)c2nn(-c3ccccc3)c(C)c12	D1 antagonist -31!
COc1ccccc1NS(=O)(=O)c1cc([N+](=O)[O-])ccc1N/N=C/c1c[nH]c2ccccc12	D1 ag 61
COc1cccc(CN(C(=O)COc2ccc(Cl)c(C)c2)C2CCS(=O)(=O)C2)c1 (stereo unspecified)	none
O=C(Cn1cc(SCc2ccc(F)cc2)c2ccccc21)N1CCCC1	D1 antagonist -30
COc1ccc(S(=O)(=O)Nc2ccc3c(c2)CCC3)cc1	none
COC(=O)c1ccc(OCCOc2ccccc2)cc1	none
CN1C(=O)c2ccccc2Sc2ccc(NC(=O)N3CCN(c4cccc(Cl)c4)CC3)cc21	none
CC(C)c1ccc(NC(=O)Nc2cc3sccc3n2C)cc1	D1 antagonist -37
O=C(Nc1ccc(Cl)cc1)c1cc2c(cc1O)[nH]c1ccccc12	D1 antagonist -37.9
COc1cccc2c1OCC(CN1CCN(CCC(C)C)C(CCO)C1)=C2 (stereo unspecified)	D1 antagonist -30
Cc1nc2ccccc2n1CCOc1ccccc1	D1 antagonist -42.3
CCOCN(C(=O)Cn1cnc2cc(C)c(C)cc21)c1c(C)cccc1CC	none
Cc1cccc(C)c1OCc1nnc(SCC(=O)Nc2ccc(N3CCOCC3)cc2)o1	D1 ag 41 (no result: D1 PAM)
Cc1cccc(-n2ccnc2SCC(=O)Nc2ccccc2C(F)(F)F)c1	D1 antagonist -40
CN(C(=O)CSCC(=O)O)C1CCCCC1	none
O=C(COc1ccc2ccccc2c1)Nc1ccc(Cc2ccncc2)cc1	D1 antagonist -34
Cc1ccc(CN=c2c([N+](=O)[O-])nn(-c3cccc(C)c3)n2O)cc1	D1 antagonist -47
CCCCCCc1cc2cc(/C(N)=N/NC(=O)c3ccncc3)c(=O)oc2cc1O	D1 ag 114, TRHR ag 122 (no result: D1 antagonist)
Cc1cccc2sc(N(CCCN(C)C)C(=O)c3ccc(C(=O)c4ccccc4)cc3)nc12	D1 antagonist -31
Cc1ccc(NC(=O)CN(C)CC(=O)Nc2ccc(F)c(Cl)c2)cc1	D1 antagonist -54.6
Cc1ccc(-c2onc(C)c2C)cc1S(=O)(=O)NC1CCCCC1	D1 antagonist -63
N#C/C(=C\c1ccc(/C=C(/C#N)c2nn(CCO)c(N)c2C#N)cc1)c1nn(CCO)c(N)c1C#N	none
COc1ccc(C2/C=C\CN(S(=O)(=O)/C=C/c3ccccc3)CC(=O)N2Cc2ccc(F)cc2)cc1 (stereo unspecified)	D1 antagonist -35.5
COc1ccc(Nc2c3c(nc4ccccc24)CCC3)cc1	none
CC(C)(C)c1cccc(Cn2nnc3ccccc32)c1O	D1 antagonist -42.9
CSC(=S)N/N=C/c1ccccc1	none
Cc1ccc(NC(=O)c2cccc(NC(=O)N3CCSc4ncccc43)c2)cc1Cl	none
Cc1ccc(N2CCN(C(=O)NC3CCCCC3)CC2)c(C)c1	none
